In PubChem BioAssay (NCI):
Compounds without any hit were thinned out: in the full panel of roughly 83,000, 20% have a hit.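 Method: cells in 96-well plates; compound added at one concentration; 48 h incubation; percent growth measured; values under 10 scored active.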 A number with no mark means an inactive call. The source made the active and inactive calls.

The molecules below were run on NCI-H226 lung (assay: NCI-60 one-dose screen, 48 h (100 = growth as untreated, 0 = no growth, -100 = all killed)). Settings: 10 µM unless noted.

SMILES | growth
COc1cc2oc(-c3cccc(NC(=O)c4cc(N)ccc4Cl)c3)cc(=O)c2c(OC)c1OC | 97.1%
CC(C)(C)n1cc(-c2ccnc(NCCCNS(=O)(=O)c3cccc(F)c3)n2)c(-c2ccc(Cl)c(O)c2)n1 | 107%
COc1cccc2cc(-c3cc4ccccc4[nH]3)/c(=N\NC(=O)c3ccc(Cl)cc3)oc12 | 44%
Nc1nc(Nc2ccccc2SSc2ccccc2Nc2nc(N)nc(-c3ccc4ccccc4c3)n2)nc(-c2ccc3ccccc3c2)n1 | 59%
O=C(CN1CCN(c2cc(=O)n(-c3ccccc3)c3ccccc23)CC1)Nc1nc(-c2ccccc2)cs1 | 48.2%
CC(Nc1c(C#N)cnc2ccc(-c3cnc(N)nc3)cc12)c1ccccc1 (centres undefined) | 18.4%
CC(=O)Nc1cccc(Nc2nc(N[C@H](C)c3ccccc3)c3ccccc3n2)c1 | 82.6%
CNC1CCc2c(sc(NC(=O)c3ccc(C(C)(C)C)cc3)c2C(N)=O)C1 (centres undefined) | 77.3%
COc1cc(OC)cc(C(=O)Nc2cccc(C#Cc3cccc4[nH]nc(N)c34)c2)c1 | 30.8%
COc1c(N2CC3CCCNC3C2)c(F)cc2c(=O)c(C(=O)N/N=C/c3ccccc3)cn(C3CC3)c12 (centres undefined) | 103%
COc1ccccc1-n1cc(C#N)c(N)c1C(=O)c1ccc(Br)cc1 | 94.4%
Nc1nc(-c2cccc([N+](=O)[O-])c2)c(N=Nc2ccccc2)s1 | 73.1%
COc1ccc(-c2nc3ccc(-c4nnc(SCC(=O)Nc5ccc(C(=O)/C=C/c6ccc(Cl)cc6)cc5)o4)cc3[nH]2)cc1 | 94.1%
CCCCCCCn1cc2c(NCCc3ccccc3)ncnc2n1 | 103%
COc1ccc(-c2nc3cc(Cl)c(Cl)cc3n2CC(=O)N=Nc2c(O)[nH]c3ccc(OC)cc23)cc1 | -38.3% (active)
CN1CCN(Cc2ccc(NC(=O)c3cncc(C#Cc4cnn5cccnc45)c3)cc2C(F)(F)F)CC1 | -14% (active)
Cc1cc(C)c(N2C(=O)CC(Nc3ccc(Cl)cc3Cl)C2=O)c(C)c1 (centres undefined) | 107%

SMILES | growth
CC(=O)Nc1cccc(Nc2nc(N[C@@H](C)c3ccccc3)c3ccccc3n2)c1 | 6.42% (active)
COc1cc(-c2nn(C(C)(C)C)cc2-c2ccnc(NCCCNS(=O)(=O)c3cccc(F)c3)n2)ccc1Cl | 69.4%
NC(=O)c1cccc(-n2ccc3cc(NC(=O)Nc4ccc(N5CCOCC5)c(C(F)(F)F)c4)ccc32)n1 | -3.89% (active)
O=S(=O)(Nc1cccc2ccccc12)c1ccc(-c2cnc(C3CC3)o2)cc1 | 64.6%
CCOC(=O)c1c(N)c(C#N)cn1-c1cc(OC)c(OC)c(OC)c1 | 110%
COc1ccc([C@H]2c3[nH]c4ccccc4c3C[C@H]3C(=O)N(C4CCN(Cc5c(Cl)cccc5Cl)CC4)CC(=O)N23)c(OC)c1 | 92.9%
COc1ccc2c(c1)c(-c1cc(N)n3nc(-c4cn(C)c5ccc(OC)cc45)cc3n1)cn2C | 126%
COc1cc2c(cc1OC)C(Sc1ccc(C)cc1)c1c(nc(N)c(C#N)c1N)O2 (centres undefined) | -1.22% (active)
C[C@@H](Nc1c(C#N)cnc2ccc(-c3cnc(Cl)c(NS(C)(=O)=O)c3)cc12)c1ccccc1 | -3.88% (active)
Cc1ccc(NC(=O)N[C@@H](Cc2cc(F)cc(F)c2)C(=O)NC2C(=O)N3C[C@H](O)C[C@H]3C(=O)N3CCCC[C@H]3C(=O)N[C@@H](CO)C(=O)N3C[C@H](C)C[C@H]3C(=O)O[C@H]2C)c(F)c1 (some centres undefined) | 8.45% (active)
O=C(NCc1ncc[nH]1)c1ccc(-c2nc3ccc4[nH]ncc4c3c3c2CCCC3)cc1 | 36%
CCO/C=N/C1=C(C#N)C(c2ccc(F)cc2)c2sc3c(C)cccc3c2O1 (centres undefined) | 54.3%
c1cn2c(ccc3nc(-c4cn[nH]c4)c4c(c32)CCCC4)n1 | 73.6%
O=c1[nH]c2ccccc2cc1CSc1ccccc1Nc1nccc(-c2ccc(Cl)cc2)n1 | 94.1%
Cn1ccnc1C(=O)/C=C/c1ccc(NC(=O)c2c(F)c(F)c(F)c(F)c2F)cc1 | 103%
Cc1noc(C)c1CSc1nc2ccccc2n1-c1ccccc1 | 95.6%
Cn1cc(CNc2nc3ccc(OC/C(=C/F)CN)cc3o2)ccc1=O | 101%
